ABHD5 PLIN5 PPI – ABHD5-PLIN5 protein interaction inhibition. Q00G26+Q8WTS1. Split G. princeps luciferase complementation, luminescence, 4 h. inhibition, % at 4 µM. 360,000 compounds, 0.78% hits;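 active = inhibition above the mean inhibition across every tested compound plus 3 SD, cut at about 22% in these data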;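 note: 0% = DMSO only wells and the 100% control is not disclosed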
NTR1 ag – activates human neurotensin receptor 1 | activation, % at 20 µM | P30989 | 330,000 compounds, 0.17% hits | NTR1-U2OS beta-arrestin-GFP spot imaging, agonist mode;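 active = activation at or above 40% of the spot to cytoplasm intensity ratio, with at least 20 cells analyzed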;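 note: 0% = DMSO without peptide and 100% = 100 nM NTR1 peptide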
TLR4-MyD88 BLA – inhibitors of human TLR4-MyD88 binding | HeLa CL3-4 TLR4/MyD88 BLA complementation, FRET ratio | AID 861 | inhibition, % at 8.4 µM | 200,000 compounds, 0.18% hits; in the data active = inhibition above about 25%;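 note: 0% = vehicle and 100% = reference inhibitor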
NOD2-RIPK2 inh – inhibitors of human NOD2-RIPK2 interaction; O43353; CHO BLA complementation NOD2-RIPK2, CCF4 ratio; inhibition, % at 4.98 µM; 360,000 compounds, 0.38% hits; AID 624267; in the data active = inhibition above about 21%;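 note: 0% = vehicle only and 100% = reference blocker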
B2AR ag – activates human beta-2 adrenergic receptor causing internalization | Am2.2-beta2AR cells, FAP receptor internalization, flow cytometry | response, % (test concentration not listed) | 340,000 compounds, 0.43% hits | AID 504454;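 active = response above a set limit, near 3 SD of response in nonfluorescent compounds, cut at about 42% in these data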
TLR9-MyD88 block – TLR9-MyD88 interaction inhibition. Q9NR96+Q99836. CHO BLA complementation TLR9-MyD88, CCF4 FRET ratio. 340,000 compounds, 0.21% hits. inhibition, % at 4.98 µM;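 active = inhibition above the mean over all tested compounds plus 3 SD, cut at about 21% in these data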;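 note: 0% = DMSO only wells and 100% = clavulanate BLA inhibitor control wells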
NTR1 ag conf – confirmation of agonists of human NTR1; 480 compounds, 38% hits; activation, % at 20 µM; AID 504550; NTR1-U2OS beta-arrestin-GFP translocation imaging; shares compounds with NTR1 ag;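 active = mean activation at 20 µM of at least 40%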;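 note: 0% = DMSO without peptide and 100% = 100 nM NTR1 peptide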
Numbers without * were called inactive; nt = no result given. Compounds with a hit are over-represented: about 1.5% of the library has one in this group of screens.

SMILES	ABHD5 PLIN5 PPI	NTR1 ag	TLR4-MyD88 BLA	NOD2-RIPK2 inh	B2AR ag	TLR9-MyD88 block	NTR1 ag conf
COc1ccc2sc(-c3ccc(S(C)(=O)=O)cc3)c(C#CCO)c2c1	6	57*	nt	5	17	0	57*
O=C(O)C1=CC[C@@H](c2ccc(Cl)cc2)N(S(=O)(=O)c2ccc(Cl)cc2)[C@H]1c1cccc(Cl)c1	10	56*	nt	-15	20	4	9
Cc1ccnc(Nc2nc(-c3ccc(F)cc3)cs2)c1	-3	49*	nt	-11	10	0	3
COc1cccc(C(C[N+](=O)[O-])c2c(C)[nH]n(-c3ccccc3)c2=O)c1 (centres undefined)	-25	51*	nt	7	8	5	4
CN(C)S(=O)(=O)c1ccc(NC(=O)c2c(F)cccc2Cl)cc1	3	49*	9	-2	8	8	-5
COCCNc1nc2cc(-c3cccc(Cl)c3)sc2c(=O)n1C	5	nt	nt	-10	nt	nt	nt
O=C(C=Cc1ccco1)N1CCOCC1	1	nt	nt	0	-1	0	nt
Cc1cccc(C(=O)OCC(=O)NCc2cccs2)c1	5	0	8	-3	-8	-7	nt
CCCc1nc2ccc(C)cn2c1Cc1ccsc1	-1	nt	nt	2	nt	nt	nt
Cc1ccc(OCC(=O)NNc2c3ccccc3nc3ccccc23)cc1	4	47*	-16	-15	3	-10	20
Cc1cccc(Nc2nc(N)c([N+](=O)[O-])c(N3CC(C)CC(C)C3)n2)c1 (centres undefined)	-16	46*	-2	-8	4	7	36
COc1ccc(S(=O)(=O)Nc2ccccc2C(=O)Nc2nc(-c3ccc(F)cc3)cs2)cc1OC	3	45*	-1	-3	29	-11	7
Cc1ccc2nc(-c3ccc(NC(=O)C(C)Sc4nncs4)cc3)sc2c1 (centres undefined)	2	49*	nt	-5	37	0	32
O=C(c1ccc(Cl)c(Cl)c1)N1CCC(=O)N([C@H](COCc2ccc(Cl)cc2)Cc2ccccc2)CC1	1	nt	nt	1	nt	nt	nt
Cc1ccccc1Cn1c(=O)n(Cc2ccco2)c(=O)c2ccccc21	9	0	8	1	-1	-9	nt
CCOc1ccc(Br)cc1S(=O)(=O)Nc1ccccc1N1CCOCC1	2	49*	-10	8	-4	-6	54*
CCCc1ncc(CN2CCCC(C(=O)Nc3ccc(-c4cccc(OC)c4)cc3)C2)cn1 (centres undefined)	-4	1	nt	3	13	-13	nt
OC(CNCCc1ccc(Cl)cc1)COc1cc(Cl)ccc1Cl (centres undefined)	-4	41*	nt	12	-9	3	-2
CN(C(=O)COc1ccccc1C(=O)NCCOc1ccccc1)c1ccccc1	-3	107*	-2	0	32	-4	63*
COc1ccc(C2/C=C\CN(C(=O)OCC3c4ccccc4-c4ccccc43)CC(=O)N2Cc2cccc(F)c2)cc1 (centres undefined)	4	11	nt	3	0	-6	nt
Cc1ccc(C(=O)Nc2nnc(NC(=S)Nc3ccccc3)s2)cc1	-8	73*	-3	-9	11	7	58*
O=C(NCCc1ccccc1)C(c1cccs1)N(C(=O)CCl)c1ccc(Cl)cc1 (centres undefined)	22	70*	18	15	-59	6	61*
Cc1ccccc1C(=O)N=c1c(C#N)cc2c(=O)n3cccc(C)c3nc2n1Cc1ccco1	nt	4	-12	nt	nt	nt	nt
COc1ccc(CN2C(=O)CSCC2(C)C(=O)Nc2c(C)cccc2C)cc1 (centres undefined)	0	nt	nt	1	nt	nt	nt
CO/N=C(\c1nonc1N)N1CCN(c2ccc(Cl)cc2[N+](=O)[O-])CC1	-1	58*	3	9	-13	-1	36
SMILES	ABHD5 PLIN5 PPI	NTR1 ag	TLR4-MyD88 BLA	NOD2-RIPK2 inh	B2AR ag	TLR9-MyD88 block	NTR1 ag conf
CCN(C(=O)c1ccc2c(Cl)c3c(nc2c1)CCC3)c1ccc(C)c(C)c1	-7	45*	-1	-1	-6	-3	4
Cn1nnnc1Sc1ncnc2scc(-c3ccccc3)c12	2	2	6	7	-1	5	nt
CCOc1c(OC(C)=O)ccc(/C=C/c2ccc3cccc(OC)c3n2)c1[N+](=O)[O-]	-3	42*	1	1	20	-9	22
N#Cc1ccc(Nc2nc(-c3ccc(O)cc3O)cs2)cc1C(F)(F)F	-32	41*	nt	7	7	0	70*
c1ccc(CN2CCC(Nc3nc(-c4ccccc4)nc4ccccc34)CC2)cc1	11	42*	-13	8	19	-5	42*
Cc1cccc(N2C(=O)c3cccc4c(N5CCCCC5)c([N+](=O)[O-])cc(c34)C2=O)c1C	2	1	6	-4	7	2	nt
COC(=O)[C@@]12C[C@@H](CC(=O)NCC3CCCCC3)C(=O)N(Cc3ccco3)C1=CCC(C)(C)C2	-11	nt	nt	12	nt	nt	nt
Cc1ccccc1-c1csc(C(O)c2cccnc2)n1 (centres undefined)	2	nt	nt	9	nt	nt	nt
CCOC(=O)C1C(=O)NC(SC)=C(C#N)C1c1ccccc1F (centres undefined)	-2	1	2	-4	-4	4	nt
CN1CCN(C(=S)c2cn(Cc3ccccc3)c3ccccc23)CC1	6	1	-11	-9	-2	-10	nt
N=c1c(C(=O)NC2CCCC2)cc2c(=O)n3ccccc3nc2n1C1CCCC1	1	2	-4	1	-18	-7	nt
COc1cccc(C2=CC(c3cc(OC)ccc3OC)n3nnnc3N2)c1 (centres undefined)	3	2	10	-10	-3	4	nt
Cc1ccc2c(c1)c1c3n2CCN(C(=O)CN2CCN(C)CC2)C3CCC1 (centres undefined)	11	-3	5	8	14	3	nt
Cc1ccc(CN2CCC(c3cc(-c4ccc(Cl)cc4)n[nH]3)CC2)cc1	5	61*	nt	12	-5	7	6
COc1ccc(Cn2c(C3CCCCC3)nc3c(c(=O)c4ccccc4n3C)c2=O)cc1	nt	43*	nt	nt	nt	nt	34
CC1CCCCN1CCCNC(=O)c1ccc2c(c1)NC(=O)CN2C (centres undefined)	10	nt	nt	6	nt	-91	nt
O=C(/C=C/c1ccc([N+](=O)[O-])cc1)NCc1ccco1	1	-3	-4	-8	5	2	nt
Nc1nc(=O)n(C2CCC(CO)O2)cc1F (centres undefined)	1	nt	nt	-6	nt	nt	nt
CCOC(=O)CS(=O)(=O)c1ccccc1	1	-5	10	-11	3	-6	nt

Bioassay records from PubChem.
